From PubChem
TLR9-MyD88 inh: inhibitors of TLR9-MyD88 association in cells, primary screen, cell-based, CHO, BLA complementation, fluorescence; Toll-like receptor 9 (Homo sapiens) + Myeloid differentiation primary response protein …; CCF4 FRET ratio; inhibition, % at 4.98 µM; hit rate 0.21% among 340,000; AID 504734, 2011;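 active = inhibition above the mean over all tested compounds plus 3 SD, cut at about 21% in these data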;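 also: 0% = DMSO only wells and 100% = clavulanate BLA inhibitor control wells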
NOD2 RIPK2 PPI: NOD2-RIPK2 binding disruptors in cells, primary screen, fluorescence, CHO cells, BLA complementation; Receptor-interacting serine/threonine-protein kinase 2 (Homo sapiens), O43353; inhibition, % at 4.98 µM; hit rate 0.38% among 360,000; CCF4 ratio; in the data active = inhibition above about 21%;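 also: 0% = vehicle only and 100% = reference blocker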
HTR2A ag: mouse Htr2a agonists via beta-arrestin recruitment, primary screen, cell-based, luminescence; 5-hydroxytryptamine receptor 2A (Mus musculus), P35363; CHO-K1 mHTR2A beta-arrestin complementation; percent of 30 µM serotonin response; hit rate 0.66% among 360,000; activation, % at 7.6 µM;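 active = activation above a run cutoff, the mean activation of all tested compounds plus 3 SD, cut at about 14% in these data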;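 also: 0% = plate median of compound wells and 100% = 30 µM serotonin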
Target sequence (P35363 whole entry, looked up): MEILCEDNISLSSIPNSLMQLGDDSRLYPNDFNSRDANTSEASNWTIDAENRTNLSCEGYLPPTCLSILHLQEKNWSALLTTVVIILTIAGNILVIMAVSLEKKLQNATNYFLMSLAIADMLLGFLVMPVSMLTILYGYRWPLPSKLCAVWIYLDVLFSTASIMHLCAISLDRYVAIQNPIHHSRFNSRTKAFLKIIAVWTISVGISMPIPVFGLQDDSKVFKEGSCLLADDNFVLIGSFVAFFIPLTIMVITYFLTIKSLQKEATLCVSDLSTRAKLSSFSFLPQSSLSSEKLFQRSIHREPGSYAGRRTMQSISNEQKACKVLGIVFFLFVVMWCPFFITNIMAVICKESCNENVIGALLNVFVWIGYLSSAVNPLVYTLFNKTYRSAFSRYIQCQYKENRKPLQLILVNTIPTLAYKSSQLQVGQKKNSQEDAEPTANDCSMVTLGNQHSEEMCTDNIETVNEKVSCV
ANO1 activ: TMEM16A chloride channel activators or potentiators, primary screen, cell-based, HTS; HEK293 TMEM16A/YFP-H148Q/I152L, iodide quench fluorescence; hits give low values; B-score at 10 µM; hit rate 0.3% among 340,000; AID 623877, 2012;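 active = fluorescence-ratio B-score plate-corrected deviation score at least 3 library SD below zero, with starting fluorescence score within 5 deviations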;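 also: channel opened by trigger with iodide after compound preincubation; score built on the fluorescence ratio of max minus min over baseline; more negative score means more quench and so TMEM16A activation or potentiation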
ANO1 block: TMEM16A chloride channel inhibitors, primary screen, cell-based, HTS; Anoctamin-1 (Mus musculus), Q8BHY3; HEK293 TMEM16A/YFP iodide influx fluorescence, ionomycin; normalized B-score (activity score, 25-100; higher = stronger inhibition) at 10 µM; hit rate 1.2% among 310,000;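 active = ratio plate-corrected score three or more library SD toward inhibition, starting fluorescence score within five deviations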;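 also: score derived from kinetic fluorescence span divided by baseline fluorescence per well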
TLR4 MyD88 comp: inhibitors of TLR4-MyD88 association in cells, primary screen, cell-based, HeLa CL3-4, BLA complementation, FRET ratio | Toll-like receptor 4 (Homo sapiens) + Myeloid differentiation primary response protein … | HeLa CL3-4 TLR4/MyD88 BLA complementation | inhibition, % at 8.4 µM | hit rate 0.18% among 200,000; in the data active = inhibition above about 25%;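 also: 0% = vehicle and 100% = reference inhibitor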
OPRM1 ag: OPRM1 agonists via beta-arrestin recruitment, confirmation, counter-screen for mouse HTR2A agonist project, cell-based, luminescence, single concentration; shares compounds with HTR2A ag; U2OS OPRM1 beta-arrestin PathHunter; DMSO 0%, DAMGO 9.3 µM 100%; activation, % at 9.3 µM; hit rate 5.3% among 2,300; AID 624380, 2012;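 active = mean activation above the mean of DMSO-only wells plus 3 SD, cut at about 0.5% in these data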
HTR2A ag conf: mouse HTR2A agonists, beta-arrestin recruitment, confirmation, cell-based, luminescence, CHO-K1 PathHunter, triplicate. shares compounds with HTR2A ag. DMSO 0%, 30 µM serotonin 100%. activation, % at 7.6 µM. hit rate 19% among 2,300. AID 624381, 2012;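 active = mean activation across triplicates above the hit threshold derived in the original primary screen, cut at about 15% in these data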
The depositor's hits bear a star; i = inactive; . = no result shown. Shown are actives, neighbours in structure and some others; about 2.4% of the full set was active somewhere.

SMILES	TLR9-MyD88 inh	NOD2 RIPK2 PPI	HTR2A ag	ANO1 activ	ANO1 block	TLR4 MyD88 comp	OPRM1 ag	HTR2A ag conf
NC(=O)c1ccc(/C=N/O)[n+](Cc2ccccc2)c1	4	12	16*	i	i	.	-1	-3
C#CCOCCOCCOCCNc1nc(N2CCN(C(=O)CCCCCCCCCCNC(=O)Cn3cc(CCCCCN)nn3)CC2)nc(N2CCN(C(=O)CCCCCCCCCCNC(=O)[C@H](CO)n3cc(CCCCCN)nn3)CC2)n1	-15	-4	-5	i	i	.	.	.
COc1ccccc1N1CCN(C(=O)c2cccc(NC3=NC4CS(=O)(=O)CC4S3)c2)CC1 (configuration not stated)	6	-17	24*	i	i	.	-1	-3
Cc1csc(=O)n1CC(=O)OCc1nnc(-c2ccccc2)o1	2	6	21*	i	i	.	0	-1
O=C(CC(=O)Nc1cccc(Cl)c1Cl)Nc1cccc(Cl)c1Cl	5	-17	-3	i	i	.	.	.
O=C(O)CSc1c(-c2cccs2)[nH]c2ccccc12	-6	1	16*	i	i	-18	0	8
Cn1c(N)c(C(=O)COC(=O)CCC2CCCC2)c(=O)n(C)c1=O	0	-9	20*	i	i	-7	0	-5
O=C(CCc1ccncc1)NC1CCCc2c1cnn2-c1ccc(F)cc1F (configuration not stated)	13	-6	16*	i	i	.	0	-1
Cc1ccc(C(=O)OCC(=O)NCC2CCCO2)c(C)c1 (configuration not stated)	-5	5	1	i	i	-10	.	.
O=C(Nc1ccc(N2CCOCC2)cc1)c1cccc2ccccc12	-1	4	1	i	i	.	.	.
COc1cc(C2C(C#N)=C(N)OC3=C2C(=O)CCC3)c([N+](=O)[O-])cc1OC (configuration not stated)	0	1	6	i	i	3	.	.
O=C(NC1CCCCCC1)C1CCCN1S(=O)(=O)c1cccc2cccnc12 (configuration not stated)	8	8	-8	i	i	-5	.	.
O=C(CS(=O)(=O)c1ccccc1)N1CCCCCC1	-12	-7	21*	i	i	-12	0	-1
O=C(Oc1ccc(-c2ccccc2)cc1)N1CCOCC1	-17	3	-3	i	i	10	.	.
CCOC(=O)C1=C(N)Oc2cc(O)ccc2C1c1ccc(C)cc1 (configuration not stated)	-11	-7	31*	i	i	.	1.1*	-1
CCc1ccc(NC(=O)c2sccc2-n2cccc2)cc1	6	5	15*	i	i	7	0	-5
O=C(Nc1ccccc1)N1CCN(c2nc3ccccc3s2)CC1	-6	7	27*	i	i	-9	0	0
CCOc1ccc(C(C)NC(=S)NC2CCCCC2)cc1OCC (configuration not stated)	0	-5	0	i	i	-4	.	.
Cn1cc(C(F)(F)F)nc1-c1ccc(OCC(O)CNCCOc2ccc(O)c(C(N)=O)c2)cc1 (configuration not stated)	0	-14	33*	i	i	.	-1	116*
CCCCn1c(N)c(N(CCC(C)C)C(=O)COC(=O)c2ccc([N+](=O)[O-])s2)c(=O)[nH]c1=O	1	0	1	i	.	.	.	.
CCCCn1c(N)c(N(CCOC)C(=O)c2ccc(-c3ccc([N+](=O)[O-])cc3)o2)c(=O)[nH]c1=O	0	5	4	i	i	.	.	.
Cc1nn(C)c(C)c1/C=C/C(=O)c1ccc(Cl)cc1Cl	-1	2	-1	i	i	3	.	.
COc1cc(-c2nnc(-c3cc(OC)c(OC)c(OC)c3)o2)cc(OC)c1OC	-10	-3	17*	i	i	-9	0	-2
Cc1sc(CO)c(Sc2ccccc2)c1C(=O)O	.	.	.	.	i	-3	.	.
COc1ccc(-c2csc(-n3ncc(C(=O)O)c3C(F)(F)F)n2)cc1	-2	-7	15*	i	i	.	-1	-4
SMILES	TLR9-MyD88 inh	NOD2 RIPK2 PPI	HTR2A ag	ANO1 activ	ANO1 block	TLR4 MyD88 comp	OPRM1 ag	HTR2A ag conf
CCCCn1nc(C(=O)N(C)CC(=O)Nc2cccc(F)c2)c2ccccc2c1=O	-30	-6	0	i	i	.	.	.
CC(C)CCNC(=O)CCn1c(=S)oc2ccccc21	7	-12	19*	i	i	-10	-1	-3
Cc1c(C)c(C)c2[nH]c(-c3ccc4c(c3)OCO4)nc2c1C	-5	1	-5	i	i	.	.	.
OC(COCc1ccccc1)COCc1ccccc1	-7	-6	-1	i	.	.	.	.
CC(C)CN1CCN(Cc2ccc(C#CC(C)(C)O)cc2)CC1CCO (configuration not stated)	-5	7	-1	i	i	-9	.	.
CCOc1ccc(OCC(=O)NCc2n[nH]c(=O)c3ccccc23)cc1	-9	-3	16*	i	i	.	-1	-1
c1ccc(N2CCN(Cc3ccc4c(c3)OCO4)CC2)nc1	.	-6	32*	i	i	.	-1	113*
COc1ccc(C)cc1S(=O)(=O)n1c([N+](=O)[O-])cnc1C	-3	3	15*	i	i	.	-1	-3
O=C1C2C3C=CC(CC3)C2C(=O)N1c1ccccc1 (configuration not stated)	7	-1	-3	i	i	.	.	.
COc1cccc(/C=N/NC(=O)c2cccc(N3CCCC3=O)c2)c1	-4	-6	15*	i	i	.	0	-3
CC(OC(=O)c1cnccn1)C(=O)Nc1nc(-c2cccc([N+](=O)[O-])c2)cs1 (configuration not stated)	-3	-4	5	i	.	.	.	.
COc1cc(NC(=O)CN2C(=O)C(c3ccccc3)=NC2(C)C)cc(OC)c1	2	8	28*	i	i	1	0	-4
